Results published in PubChem BioAssay (NCI).
This is part of a sample that, as a whole, favours compounds with a hit. Of some 79,000 tested, about 15% had one in any assay. Rule as the data show it: active = growth inhibition above about 70%; inactive = the rest.

Experiments:
[1] = NCI Yeast Anticancer Drug Screen. Data for the rad50 strain (AID 155);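 also: 0% = growth of vehicle-only cultures of the same strain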; settings: S. cerevisiae rad50 strain growth inhibition; at 50.0 µM; active compounds read high
Summary of the method: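 DNA repair mutant yeast, compound exposure, growth read-out; inhibition is taken relative to vehicle.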

[2] = NCI Yeast Anticancer Drug Screen. Data for the mec2-1 strain (AID 157); settings: S. cerevisiae mec2-1 strain, at 50.0 µM, active compounds read high
Summary of the method: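 Using mec2-1 yeast: add compound, measure growth, express inhibition versus vehicle-treated cultures.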

[3] = NCI Yeast Anticancer Drug Screen. Data for the sgs1 mgt1 strain (AID 161);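 also: 0% = growth of cultures given vehicle only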; settings: S. cerevisiae sgs1 mgt1 strain, at 50.0 µM, active compounds read high
Summary of the method: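 This yeast growth screen uses a strain with defined DNA-repair lesions; compound-treated growth is compared with vehicle-treated growth.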

[4] = NCI Yeast Anticancer Drug Screen. Data for the cln2 rad14 strain (AID 165);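 also: 0% = growth equal to vehicle treated cultures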; settings: S. cerevisiae cln2 rad14 strain, at 50.0 µM, active compounds read high
Summary of the method: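 Yeast strain cln2 rad14, bearing defects in cell cycle control and DNA repair, serves as the test system; values reflect growth inhibition compared with vehicle.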

[5] = NCI Yeast Anticancer Drug Screen. Data for the bub3 strain (AID 167); settings: S. cerevisiae bub3 mutant strain, at 50.0 µM, active compounds read high
Summary of the method: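 In this screen, a yeast mutant lacking normal mitotic checkpoint function is challenged with compound. Relative growth versus vehicle gives the inhibition value.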

[6] = NCI Yeast Anticancer Drug Screen. Data for the mlh1 rad18 strain (AID 175); settings: S. cerevisiae mlh1 rad18 strain growth inhibition; at 50.0 µM; active compounds read high
Summary of the method: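 Steps: expose repair-defective yeast to compound; measure growth; express inhibition against vehicle-treated controls.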

Measured: growth inhibition

CC1(C)OC2OC(C3CC3)C(OCc3ccccc3)C2O1 (stereo not given)
inactive: [1] -4.35% | [2] -1.05% | [3] -7.55% | [4] -16% | [5] -10.7% | [6] -6.5%

COC(=O)N/N=C/c1c[nH]c2ccccc12
inactive: [1] -5.15% | [2] -17.6% | [3] -9.65% | [4] -97% | [5] -17.4% | [6] -24.6%

CN1C(=O)C(=O)N2c3ccc(Cl)cc3C3(c4ccccc4)N=CC12O3 (stereo not given)
inactive: [1] 9.3% | [2] 3.05% | [3] 6% | [4] 5% | [5] -8.4% | [6] -3.1%

CC(=O)OCC1OC(n2c(C)c(N=Nc3ccc(Cl)cc3)c(C)c(C#N)c2=S)C(OC(C)=O)C(OC(C)=O)C1OC(C)=O (stereo not given)
inactive: [1] 4.65% | [2] -0.75% | [3] 25.1% | [4] 11.9% | [5] 7.55% | [6] 18.8%

CCCCC(CC)CCC(O)C(O)C(C)C (stereo not given) (tested in a mixture with another compound)
inactive: [1] -3.85% | [2] 3.2% | [3] -7.8% | [4] -14.3% | [5] -8.95% | [6] -14.8%

CC(C)(C)N[P+](Cc1ccc(C[P+](NC(C)(C)C)(NC(C)(C)C)c2ccccc2)cc1)(NC(C)(C)C)c1ccccc1
inactive: [1] -3.05% | [2] -10.1% | [3] -0.9% | [4] -13.5% | [5] -2.1% | [6] 5.45%

CCC(=O)OC1(c2ccccc2)C(CN(C)C)CCCC1CN(C)C (stereo not given)
inactive: [1] -11.2% | [2] -17.6% | [3] -22.2% | [4] -47.9% | [5] 2.85% | [6] -14.9%

O=C(NCCO)[C@H](O)[C@@H](O)[C@H](O)[C@H](O)CO
inactive: [1] 7.1% | [2] -2% | [3] -3.7% | [4] 16.1% | [5] 14.9% | [6] 15.2%

Nc1ccc(C(=O)O)cc1Cl
inactive: [1] 0.85% | [2] 0.75% | [3] 2.9% | [4] -35.5% | [5] -6.3% | [6] -22.2%

Nc1nc(Cl)nc(Cl)c1N
inactive: [1] -21.9% | [2] 7.1% | [3] -17.3% | [4] -23.4% | [5] -8.95% | [6] -2.95%

COc1cc(C(=O)OC2CC3CN(CCc4c[nH]c5ccccc45)CC3CC2OC)cc(OC)c1OC (stereo not given)
inactive: [1] 5.9% | [2] 3.25% | [3] 28.4% | [4] 32.9% | [5] 5.05% | [6] 45.7%

Cc1cc(=O)[nH]cn1
inactive: [1] 0.25% | [2] 6.2% | [3] -7.2% | [4] 7.45% | [5] 19.8% | [6] -4.9%

CCC(=O)c1cccc(-c2ccccc2)c1CC
inactive: [1] 17.9% | [2] -7% | [3] 15.9% | [4] 4.05% | [5] -22.6% | [6] 12.9%

COc1cc(OC)cc(C(NC(C)=O)NC(C)=O)c1
inactive: [1] 5.45% | [2] 2.55% | [3] 7.7% | [4] -31.2% | [5] 1.5% | [6] 17.1%

CCN(CC)C(=O)c1cccc2c1OCO2
inactive: [1] -17.7% | [2] 13.6% | [3] 2.35% | [4] 0.25% | [5] 1.4% | [6] -9.6%

COc1ccc(OC)c(NC(=O)OCc2ccc3c(c2)OCO3)c1
inactive: [1] 1.25% | [2] -14% | [3] 5.45% | [4] 10.2% | [5] 26.9% | [6] -4.7%

CCC(=O)Nc1cc(C)ccc1Cl
inactive: [1] -3.95% | [2] -7.9% | [3] 3.2% | [4] -52.9% | [5] 5.9% | [6] -0.6%

NC(N)=NC(=O)c1ccc(N)cc1
inactive: [1] -13.6% | [2] -2.25% | [3] -0.1% | [4] -7.35% | [5] -3.4% | [6] 23.5%

O=[N+]([O-])c1cccc(-c2cc(-c3cccs3)cc(-c3ccccc3)n2)c1
inactive: [1] 6.7% | [2] 3.95% | [3] -1.95% | [4] -1.4% | [5] 2.85% | [6] 4.95%

CC(=O)OCC1OC(n2c(-c3ccc(C)cc3)cc(-c3ccccc3)c(C#N)c2=S)C(OC(C)=O)C(OC(C)=O)C1OC(C)=O (stereo not given)
inactive: [1] 17.9% | [2] 9.35% | [3] 6.15% | [4] -8.55% | [5] 27.9% | [6] 27.8%

Cc1nc2c(N3CCOCC3)ncnc2o1
inactive: [1] 5.15% | [2] -1.05% | [3] -5.5% | [4] -27.4% | [5] -15.3% | [6] 7.75%

COc1cc(/C=C2\C(=O)N(C(=O)c3ccc(NC(C)=O)cc3)N=C2C)ccc1O
inactive: [1] -44.7% | [2] -41.1% | [3] -68.8% | [4] -40.4% | [5] -51% | [6] -64%

Cc1cc(Cc2c(F)c(F)c(Cc3cc(C)no3)c(F)c2F)on1
inactive: [1] 8.35% | [2] 5.6% | [3] 8.85% | [4] 1.1% | [5] 0.4% | [6] 18.1%

CCC(=O)N1CCN(C(=O)CC)CC1
inactive: [1] 6.4% | [2] -2.45% | [3] -5.25% | [4] -12.8% | [5] 1.95% | [6] -2.25%

CC(=O)Nc1c(C(=N)C#N)ncn1CCO
inactive: [1] 2.3% | [2] 10.2% | [3] 8.35% | [4] 11.2% | [5] -3.65% | [6] 5.5%

COc1cc(C2C(Cl)C(=O)N2NC(=O)c2ccc(N)cc2)cc(Br)c1O (stereo not given)
inactive: [1] 16.3% | [2] 0.95% | [3] 4.05% | [4] -38% | [5] 5.85% | [6] -11.2%

CCCCCCCC(=O)OCC(COC(=O)CCCCCCC)OC(=O)CCCCCCC
inactive: [1] 40.8% | [2] 3.6% | [3] 1.6% | [4] -33.5% | [5] 9.55% | [6] 27.1%

Cc1oc(C)c2c(N=Nc3ccc([N+](=O)[O-])cc3[N+](=O)[O-])c3ccccc3c(O)c12
inactive: [1] 25% | [2] 25.1% | [3] 11.4% | [4] -27.6% | [5] 37.5% | [6] 49.6%

CS(=O)(=O)OCc1nnn(-c2ccccc2)c1COS(C)(=O)=O
inactive: [1] 7.2% | [2] -9.1% | [3] -3.5% | [4] -40.5% | [5] 11.5% | [6] -11.7%

Cc1cc(=O)oc2c(-c3ccccc3)nnc(Cl)c12
inactive: [1] 21.4% | [2] 15% | [3] 16.2% | [4] 13.9% | [5] 18.1% | [6] 40.5%

COC(=O)C1OC(O[C@H]2CC[C@]3(C)[C@H]4CC=C5[C@@H]6CC(C)(C)CC[C@]6(C(=O)OC)CC[C@@]5(C)[C@]4(C)CC[C@H]3C2(C)C)C(O)C(O)C1O (stereo not given in full)
inactive: [1] 5.45% | [2] -8.4% | [3] 2.05% | [4] 5.85% | [5] 23.6% | [6] 15.1%

Nc1ccc(CC(=O)O)cc1
inactive: [1] 28.6% | [2] -10.7% | [3] -26.4% | [4] -47.2% | [5] 7.25% | [6] 0.05%

CCCCOc1ccc(/C=C/C(=O)OCC(CC)CCCC)cc1 (stereo not given)
inactive: [1] -10.2% | [2] -6.2% | [3] 12.4% | [4] -63.4% | [5] 12.2% | [6] -9.05%

Cc1ccc(NC(=O)CCCC(=O)CC(=O)c2ccc(Br)cc2)cc1
inactive: [1] -0.4% | [2] -14.9% | [3] -40.4% | [4] -26.2% | [5] -12.2% | [6] -24.6%

Brc1c(NC2=NCCN2)ccc2nccnc12
inactive: [1] 6.2% | [2] 5.1% | [3] -24% | [4] -6.45% | [5] -22.1% | [6] -56.9%

C1COCCN1.C1COCCN1.N.N.[Cl-].[Pt+2]
inactive: [1] -9.5% | [2] -5.4% | [3] -38.1% | [4] -14.2% | [5] -2.45% | [6] -14.8%

NC(=S)N/N=c1\cc(C(=O)Nc2ccc([N+](=O)[O-])cc2[N+](=O)[O-])oc2ccccc12
inactive: [1] 19.1% | [2] 26.3% | [3] 16.1% | [4] -6% | [5] 22.9% | [6] 28%

O=C1CSC(c2ccccc2[N+](=O)[O-])N1c1ccc(-n2c(-c3ccccc3)nc3ccccc3c2=O)cc1 (stereo not given)
inactive: [1] -8.95% | [2] -10.1% | [3] -4.05% | [4] -16.1% | [5] 13.3% | [6] 7.6%

CCCCCCCCCCCCCCCCCC(=O)Nc1nc(N)nc(N)n1
inactive: [1] 11.1% | [2] 15.1% | [3] 3.6% | [4] 18.6% | [5] -5.15% | [6] 6.15%

CCCCN(CCCC)C(=O)C(=O)C(C)C(=O)CC (stereo not given)
inactive: [1] -3.6% | [2] -2.75% | [3] 14.7% | [4] -1.05% | [5] 12.3% | [6] 25.7%
